From PubChem
uPA generation: inhibitors of cell surface uPA generation | AID 540303 | Potency, µM (highest dose often 38.3 µM), for the others: at the highest dose activity change, negative = inhibition, most hits filed as inhibitors | cell surface uPA generation assay, qHTS | 0.31% of 330,000 active; active means well fitted inhibition curve with a large enough effect; inconclusive means small, poorly fitted or top-dose-only effect; inactive means no such curve, though single readings can be large or run the other way; tested in mouse RAW 264.7 cells; further: nearly all actives have a fitted effect of over 55% in size
RGS4 inh: inhibitors of human regulator of G protein signaling 4; Transcreener GDP fluorescence polarization, RGS4-accelerated GTP hydrolysis; Potency, µM (top dose mostly 114 µM), for the others: top-dose activity change, negative = inhibition, most hits filed as inhibitors; 0.039% of 390,000 active; AID 504845; further: nearly all actives have a fitted effect of over 75% in size
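MLSMR compounds (23 nl, pin-transferred) preincubated 10 min at room temperature with a 500nM (2x) first reagent, then RGS4 at 900nM (2x) plus Transcreener GDP mix added; fluorescence polarization (620/688 nm) read before and after 90 min at 30 °C.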
Eya2 phos inh: Eya2 (human) phosphatase inhibition | AID 488837 | 0.006% of 330,000 active | recombinant Eya2, OMFP fluorescence dephosphorylation (OMFP is methylfluorescein phosphate) | O00167 | Potency, µM (highest dose often 76.9 µM), inactives show at the highest dose activity, negative = inhibition, usual class: inhibitors
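Eya2 protein (added as 0.2 uM solution) was preincubated with compound for 10 min at ambient temperature in 50 mM HEPES pH 7.5, 50 mM NaCl, 5 uM MgCl2, 0.05% BSA, 1 mM DTT. OMFP (added at 50 uM) then reacted 10 min; fluorescence read at 485/525 nm.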
BCR signal inh: chronic active BCR signaling inhibition | ABC-DLBCL IkBa-CBG/CBR reporter, luminescence ratio, 4 h | Potency, µM (series often up to 46.1 µM), for inactives: top-dose activity change, negative = inhibition, hits mostly inhibitors | 0.05% of 340,000 active | AID 493014; active means well fitted inhibition curve with a large enough effect in the signal ratio, with a control signal flat, not every such curve was filed as active; inconclusive means small, poorly fitted or top-dose-only effect, or effect the other way, or a change in a side signal; the % refers to the signal ratio;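 further: plate controls were basal doxycycline-induced cells for no effect and cells given 10 µM MG132 for full effect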
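Doxycycline induced both beetle luciferases in TMD8 lymphoma cells; IKK-driven degradation limits the IkappaBalpha-fused green signal, while red luminescence normalises for cell number and nonspecific effects. Compounds tested up to 46 uM, 4 hrs.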
USP2a block: USP2a (human) protease inhibition; Potency, µM (series often up to 38.3 µM), without a hit: at the top dose activity change, negative = inhibition, hits mostly inhibitors; USP2 core, Ub-CHOP2 coupled fluorogenic reporter, 485/531; 0.01% of 330,000 active;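 further: plate controls were DMSO wells for no effect and full inhibition by NEM control for full effect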
Target sequence (O75604 whole entry, looked up): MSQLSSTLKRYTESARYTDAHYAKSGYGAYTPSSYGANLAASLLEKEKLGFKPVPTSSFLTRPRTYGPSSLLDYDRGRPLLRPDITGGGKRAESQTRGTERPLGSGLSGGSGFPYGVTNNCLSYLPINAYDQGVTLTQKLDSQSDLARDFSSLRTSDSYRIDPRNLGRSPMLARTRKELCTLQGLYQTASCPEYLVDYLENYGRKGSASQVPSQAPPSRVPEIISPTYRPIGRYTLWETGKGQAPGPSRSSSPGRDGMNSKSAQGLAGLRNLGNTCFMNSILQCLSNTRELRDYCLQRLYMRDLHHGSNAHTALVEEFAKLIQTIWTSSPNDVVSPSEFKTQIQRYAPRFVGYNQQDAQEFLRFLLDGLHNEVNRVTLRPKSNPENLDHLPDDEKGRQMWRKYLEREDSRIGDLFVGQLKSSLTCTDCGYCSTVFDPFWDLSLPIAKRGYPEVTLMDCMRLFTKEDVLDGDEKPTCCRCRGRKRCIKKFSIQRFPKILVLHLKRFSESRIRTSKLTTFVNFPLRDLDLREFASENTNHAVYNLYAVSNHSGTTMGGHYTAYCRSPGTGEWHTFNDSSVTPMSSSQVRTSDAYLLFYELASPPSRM
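Deubiquitinase activity read as fluorescence (485/531 nm) after Ub-CHOP2 cleavage activates the enterokinase reporter on its substrate; USP2 core 10nM, Ub-CHOP2 and substrate 25nM each, 30min compound preincubation then 60min RT; data normalized to NEM, curves fitted.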
GCN5L2 inh: inhibitors of human GCN5L2 histone acetyltransferase; 0.21% of 390,000 active; Q92830; GCN5L2 HAT assay, ThioGlo1 CoA-SH fluorescence; Potency, µM (highest dose often 58.9 µM), for inactives: at the top dose activity change, negative = inhibition, hits mostly inhibitors
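ThioGlo1-coupled HAT assay: 20nM GCN5L2, 70uM acetyl-CoA, 75uM H3(1-25) peptide, pH 7.5. Fluorescence read at 340/540nm at start and after 20 min at room temperature.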
* hit, by the source's call; ? = inconclusive; nt = no result shown; ! = a repeat was not active; [ ] = dose if it differs, or a comment. Only some compounds are listed: those with a hit (about 0.52% of all), similar ones and a draw of the others. Unless noted, the call rests on the fitted dose curve; in most records, active means well fitted curve in the direction sought with a large enough effect; inconclusive means small, poorly fitted or top-dose-only effect, or another doubt; inactive means no such curve, though single readings can be large; an effect the other way counts as inactive or inconclusive. Unless noted, on the % scale 0 is the no-effect control and ±100 the full control effect; potency means the concentration at half of the fitted maximal effect.

SMILES | uPA generation | RGS4 inh | Eya2 phos inh | BCR signal inh | USP2a block | GCN5L2 inh
NC(=O)C1CCN(C(=O)CC(c2ccccc2)c2ccccc2)CC1 | 3% | 0% | 4% | 5% | 1% | 32µM*
COc1ccc([C@H]2CC(=O)C=C(c3cc(C=O)ccc3OC)C2)cc1 | 6.3µM* | 11% | -8% | -13% | 0% | 1%
CN(C)C(=O)c1ccc(-c2ccc3ncnc(N4CCOCC4)c3c2)cc1 | nt | nt | nt | nt | nt | -3%
O=C(CSc1nc2ccccc2s1)Nc1ccc(Cl)c(C(=O)O)c1 | 3% | ? | 4% | ? | 3% | ?
O=C(/C=C/c1ccc([N+](=O)[O-])s1)N1CCCC1 | 11µM* | -13% | 17% | 9% | 2% | -5%
Cc1c(C(=O)Nc2ccc(Br)cc2F)sc2ncnc(N(C)C3CCCCC3)c12 | nt | 10% | nt | -4% | nt | -11%
COc1ccc(OC)c2c1C(=O)C(Cl)=C(Cl)C2=O | ? | -149% | 4% | ? | 2% | 13µM*
COc1cccc(NC(=O)C2CCCN(c3ncnc4onc(-c5ccc(F)cc5)c34)C2)c1 (centres undefined) | nt | -20% | nt | nt | nt | -24%
COc1cc2c(cc1OC)C(SC)=NC(C)(C)C2 | ? | ? | 7% | 16µM* | 0% | -6%
COc1ccc2oc(C(=O)Nc3nc(C)cs3)c(C)c2c1 | 10µM* | -19% | 0% | 0% | 0% | 2%
O=c1[nH]c(=S)[nH]c(-c2ccccc2)c1Cc1c(O)ccc2ccccc12 | nt | 2.1µM* | 6% | nt | nt | ?
O=C(Nc1cccnc1)c1ccc([N+](=O)[O-])s1 | 4.5µM* | -18% | 4% | ? | 1% | -7%
O=C1CC(c2ccccc2)Cc2[nH]c(=O)c(-c3nc(-c4ccc(Cl)c(Cl)c4)cs3)cc21 (centres undefined) | nt | 4% | nt | nt | nt | 1%
CCc1nn(C(CC)C(=O)NCc2ccc(OC)c(OC)c2)c(=O)c2cc3oc(C)cc3n12 (centres undefined) | nt | 0% | nt | nt | nt | -6%
COc1ccc(-c2csc3ncnc(N4CCN(c5cccc(Cl)c5)CC4)c23)cc1 | 11µM* | -29% | 4% | -5% | 1% | -11%
N/C(=N\OC(=O)/C=C/c1ccccc1Cl)c1cccnc1 | -1% | -17% | -9% | ? | -1% | -14%
COc1ccccc1CCNC(C)CCc1ccc(O)cc1 (centres undefined) | 0% | 33% | -10% | 1% | 5% | -7%
CC(C)(C)C(=O)OCOP(=O)(COCCn1cnc2c(N)ncnc21)OCOC(=O)C(C)(C)C | nt | nt | nt | nt | nt | 4%
Cc1cc(Nc2ccc(C)c(Cl)c2)n2nc(Cc3ccccc3)nc2n1 | nt | -14% | nt | nt | nt | -9%
COc1cccc(C2Nc3c(F)cc(Br)cc3C3C=CCC32)c1OC (centres undefined) | -1% | -25% | 2% | 0% | 2% | -1%
O=C(NCCN1CCN(c2ccccc2)CC1)C1CCN(S(=O)(=O)c2cccc3nonc23)CC1 | 1% | 17% | 2% | 4% | -2% | 1.8µM*
COc1cc(OC)cc(C(=O)NCC(=O)N2CC=C(c3ccccc3)CC2)c1 | 4.5µM* | -29% | -13% | ? | 1% | -4%
CCC(=O)Nc1cccc(-c2ccc(N3CCCCC3)nn2)c1 | 0.89µM* | 21% | -13% | ? | -1% | 0%
Cc1nc2ccc(NC(=O)c3ccc(Cl)c([N+](=O)[O-])c3)cc2s1 | -5% | -34% | 5% | 20% | 0% | 2%
O=C(CN1C(=O)c2cccc3cccc1c23)NCc1cccnc1 | -1% | -24% | -11% | ? | 0% | 32µM*
SMILES | uPA generation | RGS4 inh | Eya2 phos inh | BCR signal inh | USP2a block | GCN5L2 inh
CC(C)Nc1ncnc2c1cnn2-c1ccc(Cl)cc1 | 13µM* | -3% | -45% | ? | -1% | -7%
CN(C)CCOCCP(=O)(c1ccccc1)c1ccccc1 | nt | 11% | 4% | -1% | 10µM* | -4%
Cc1[nH]n(-c2ccc(Br)cc2)c(=O)c1/C=N/NC(=O)c1ccccc1 | 6.3µM* | 14% | 6% | ? | 1% | -17%
CCOc1ccccc1C(=O)Nc1cccc2ccc(C)nc12 | nt | 8% | nt | nt | nt | -1%
O=C(Cc1ccc(N2CCNC2=O)cc1)N1CCCC(Nc2cccc(F)c2)C1 (centres undefined) | 1.4µM* | 11% | ? | ? | -2% | 4%
COc1ccc(-c2nc3ccc(C)cn3c2NCc2ccccc2)cc1SC1CCCCC1 | 3.2µM* | -46% | -42% | ? | 0% | ?
CC1(C(=O)O)CCC2(C)CCC3(C)C(=CC(=O)C4C5(C)CCC(O)C(C)(C)C5CCC43C)C2C1 (centres undefined) | nt | nt | nt | nt | nt | -19%
CCCOc1cccc(C2C(C(=O)c3cc4ccccc4o3)=C(O)C(=O)N2c2cc(C)on2)c1 (centres undefined) | 7% | -35% | 13% | 5% | -2% | ?
C=CCN1c2ccccc2[C@]23C[C@@H](C(=O)OC)N(C(=O)OCC)C2=NC(C(=O)OC)=C(C(=O)OC)[C@H]13 | -27% | -2% | nt | nt | nt | nt
C[C@]12CC[C@@H]3c4ccc(O)cc4CC[C@H]3[C@@H]1CCC2OC(=O)CCC1CCCC1 (some centres undefined) | nt | nt | nt | nt | nt | -16%
COc1cc(NC(=O)c2cc(-c3ccccc3O)no2)cc(OC)c1OC | nt | -36% | nt | nt | nt | -19%
COc1ccc(NC(=O)CC2C(=O)N(c3ccc(C)cc3)C(=O)N2C2CCCC2)cc1 (centres undefined) | nt | 5% | nt | nt | nt | -3%
O=S(=O)(CC(CN1CCCCC1)N1CCCCC1)c1ccccc1 (centres undefined) | 8.9µM* | -5% | -5% | ? | 0% | 7%
CCCS(=O)(=O)c1nc(S(=O)(=O)c2ccc(C)cc2)c(NC)s1 | nt | -10% | nt | nt | nt | 1%
COc1ncc2nc(-c3cccs3)c(=O)n(CCC#N)c2n1 | nt | nt | nt | nt | nt | 35µM*
Cn1c(NCc2ccc(Cl)cc2)nc2ccccc21 | -2% | -4% | -11% | 3% | 4% | -5%
CCc1ccccc1N(c1nc(-c2ccc(OC)c(OC)c2)no1)c1nc(-c2ccc(OC)c(OC)c2)no1 | nt | 5% | nt | nt | nt | -2%
CCOC(=O)c1sc2nc(N3CCOCC3)c3c(c2c1N)CCCC3 | 2% | 13% | 11% | 5% | 6% | -3%
COc1ccc(-c2nc(-c3ccccn3)no2)cc1 | 1.4µM* | 5%[11.4 µM] | ? | ? | 1% | 2%
Cc1nc2c(-c3ccc(Cl)cc3)cnn2c(N)c1-c1ccc(F)cc1 | -16% | -13% | 0% | ? | 3% | 10%
Cc1ccccc1CSc1cn(CC(=O)N2CCCCCC2)c2ccccc12 | nt | -5% | nt | nt | nt | -17%
Cc1nn(C(C)(C)C)c(C)c1/C=N/OC(=O)Nc1ccc(Cl)c(Cl)c1 | -5% | -20% | -4% | 18% | 2% | 1%
